PubChem BioAssay (Tox21)
Records with an inconclusive call do not appear. The source made the active and inactive calls. Unless noted, calls come from the whole dose curve; as a rule, active = well fitted curve in the direction sought with a large enough effect in the repeat runs; inconclusive = weak or mixed curves; inactive = no such curve, though single readings can be large; an effect the other way counts as inactive or inconclusive.

Tests used:
[1] = qHTS assay to identify small molecule agonists of the hypoxia (HIF-1) signaling pathway - cell viability counter screen (AID 1224844; calls by dose curve; note: nearly all actives have a fitted effect of over 50% in size)
Procedure, shortened: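 ME-180 HRE-bla cells, 2,000/well, 0.5% dialyzed FBS; 5 hr settle, 17 hr compound at 37C/5% CO2; CCF4-AM reporter read first, then CellTiter-Glo luminescence after 30 min RT.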

[2] = qHTS assay to identify small molecule agonists of H2AX (AID 1224845; active = well fitted activation curve with a large enough effect in the signal ratio in the repeat runs, not every such curve was filed as active; the % refers to the signal ratio)
Procedure, shortened: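 Wild-type CHO-K1 cells plated overnight, then exposed 3 hr at 37C to compounds at 15 concentrations (0.76% DMSO). Lysed, then HTRF anti-pH2AX(S139)-cryptate/anti-H2AX-d2 detection after 24 hr at room temperature; emissions 665 and 620 nm.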

[3] = qHTS assay to identify small molecule agonists of the hypoxia (HIF-1) signaling pathway (AID 1224846; active = well fitted activation curve with a large enough effect in the signal ratio in the repeat runs, not every such curve was filed as active; the % refers to the signal ratio)
Procedure, shortened: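 Cell line: CellSensor HRE-bla ME-180; 2,000 cells/well; 0.5% dialyzed FBS; 5 h preincubation; DMSO compound pin transfer; 17 h, 37C, 5% CO2; CCF4-AM added; bla FRET signal scored for activation.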

[4] = qHTS assay to identify small molecule agonists of H2AX - cell viability counter screen (AID 1224847; calls by dose curve; note: top concentration of the series differs between compounds; nearly all actives have a fitted effect of over 30% in size)
Procedure, shortened: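 CHO-K1 wt, 1000 cells/well, o/n 37C; cpds 15 conc, 3 h 37C, 0.76% DMSO; CellTiter-Glo, 30 min RT, luminescence.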

[5] = qHTS RealTime-Glo MT Cell Viability Assay in HepG2 cells - 24 hour (AID 1224867); note: nearly all actives have a fitted effect of over 50% in size
Procedure, shortened: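 Cell number in HepG2 cultures estimated from NanoLuc luminescence generated by metabolic reduction of a prosubstrate by living cells. The homogeneous, nonlytic format allowed repeated reads at 0, 8, 16, 24, 32 and 40 h of compound exposure.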

[6] = A CellTox Green Cytotoxicity Assay to monitor cytotoxicity in HEK293 cells - 0 hour (AID 1224869); note: nearly all actives have a fitted effect of over 50% in size
Procedure, shortened: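 Nonlytic real-time cytotoxicity: HEK293 + CellTox Green reagent plated, 5 h preincubation, pintool compound addition (23 nL in DMSO), 37 C for 40 h, fluorescence measured at successive time points.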

[7] = qHTS RealTime-Glo MT Cell Viability Assay in HEK293 cells - 32 hour (AID 1224868); note: top concentration of the series differs between compounds; nearly all actives have a fitted effect of over 50% in size
Procedure, shortened: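 Homogeneous bioluminescent viability format in HEK293 cells (600 cells/well). Following 5 h at 37 C/5% CO2, 23 nL compound was pintooled; the signal was measured repeatedly during 40 h incubation.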

[8] = qHTS RealTime-Glo MT Cell Viability Assay in HepG2 cells - 40 hour (AID 1224870); note: nearly all actives have a fitted effect of over 50% in size
Procedure, shortened: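 HepG2 cells mixed with RealTime-Glo MT reagents (NanoLuc plus cell-permeant prosubstrate) were seeded at 600 cells/well, incubated 5 h at 37 C/5% CO2, then pinned with compounds in DMSO; nonlytic luminescence tracked viability during 40 h treatment.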

[9] = qHTS assay to identify small molecule antagonists of the estrogen related receptor (ERR) signaling pathway from Tox21 library (AID 1224848); note: nearly all actives have a fitted effect of over 50% in size
Procedure, shortened: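 Screening used an ERR reporter line supplied by NTP, exposed for 18 h at 37 C to library compounds delivered in DMSO. Signal was luciferase luminescence developed with ONE-Glo at room temperature for 30 min.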

[10] = qHTS assay to identify small molecule agonists of the estrogen related receptor (ERR) signaling pathway from Tox21 library (AID 1224849; calls by dose curve; note: nearly all actives have a fitted effect of over 15% in size); conditions: ERR reporter cell line, ONE-Glo luciferase, 18 h; at 92.4 µM (top of the series) unless noted
Procedure, shortened: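 ERR cells, 6 h pre-incubation 37 C/5% CO2; cpd in DMSO pinned; 18 h 37 C; ONE-Glo added, 30 min RT; luminescence read. Agonist mode, qHTS.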
% is set by controls: 0 for no effect and ±100 for the full control effect.

Cc1ccc2ccc(Cl)cc2n1
inactive: outcome [1] | outcome [2] | outcome [3] | Potency [4] | outcome [5] | outcome [6]

CCCOC(=O)C(C)O (stereo not drawn)
inactive: outcome [1] | outcome [2] | outcome [3] | Potency [4] | outcome [5] | Potency [7] | outcome [6] | outcome [8]

OCCN(CCO)c1cccc(Cl)c1
inactive: outcome [1] | outcome [2] | outcome [3] | Potency [4] | outcome [5] | Potency [7] | outcome [6] | outcome [8]

CCN(C)C(=O)Oc1cccc([C@H](C)N(C)C)c1
inactive: outcome [1] | outcome [2] | outcome [3] | Potency [4] | outcome [5] | Potency [7] | outcome [6] | outcome [8]

CC(=O)OC(C)OC(=O)C(C)c1ccc(-c2ccccc2)c(F)c1 (stereo not drawn)
inactive: outcome [1] | outcome [2] | outcome [3] | Potency [4] | outcome [5] | Potency [7] | outcome [6] | outcome [8]

CC(C)CCCC(C)(C)O
inactive: outcome [1] | outcome [2] | outcome [3] | Potency [4] | Potency [7] | outcome [6] | outcome [8]

Cc1cccc(OCC(O)CNC(C)(C)C)c1C (stereo not drawn)
inactive: outcome [1] | outcome [2] | outcome [3] | Potency [4] | Potency [7] | outcome [6] | outcome [8]

CN1CCN(CC(=O)N2c3ccccc3C(=O)Nc3cccnc32)CC1
inactive: activity change, negative = cytotoxicity [1] 0.9% [at 6.97 µM] | activation (H2AX phosphorylation) [2] 2.24% [at 14 µM] | activity change, negative = cytotoxicity [4] -0.342% [at 14 µM] | activity, negative = inhibition [9] 0.334% [at 8.39 µM] | activity change, positive = activation [10] -0.263% [at 8.39 µM] | activity change, negative = cytotoxicity [5] 0.294% [at 6.97 µM] | activity change, negative = cytotoxic [7] 5.96% [at 6.97 µM] | cytotoxicity [6] 1.41% [at 6.97 µM] | activity change, negative = cytotoxic [8] 3.53% [at 6.97 µM]

CC(S)C(=O)NCC(=O)O (stereo not drawn)
inactive: outcome [1] | outcome [2] | outcome [3] | Potency [4] | Potency [7] | outcome [8]

CC(=O)c1ccc2c(c1)Cc1ccccc1-2
inactive: outcome [1] | outcome [2] | outcome [3] | outcome [5] | Potency [7] | outcome [6] | outcome [8]

CCCCNC1CC(C)(C)NC(C)(C)C1
inactive: outcome [1] | outcome [2] | outcome [3] | Potency [9] | activity change, positive = activation [10] 8.08% | outcome [5] | Potency [7] | outcome [6] | outcome [8]

Cc1ccccc1OCC(O)CO (stereo not drawn)
inactive: outcome [1] | outcome [2] | Potency [4] | Potency [9] | activity change, positive = activation [10] 1.39% [at 42.5 µM] | Potency [7] | outcome [6] | outcome [8]

COc1cc(NS(=O)(=O)c2ccc(N)cc2)nc(OC)n1
inactive: outcome [1] | outcome [2] | Potency [4] | Potency [9] | outcome [5] | Potency [7] | outcome [6] | outcome [8]

O=C(CCNNC(=O)c1ccncc1)NCc1ccccc1
inactive: outcome [1] | outcome [2] | Potency [4] | outcome [5] | Potency [7] | outcome [6]

COc1ccc(C2CNC(=O)C2)cc1OC1CCCC1 (stereo not drawn)
inactive: outcome [1] | outcome [2] | Potency [4] | Potency [9] | activity change, positive = activation [10] -4.57% [at 42.5 µM] | outcome [5] | Potency [7] | outcome [6] | outcome [8]

CCCCCCCCSCC
inactive: outcome [1] | outcome [2] | outcome [3] | Potency [9] | activity change, positive = activation [10] 4.95% | Potency [7] | outcome [6] | outcome [8]

Cc1ccsc1/C=C/C1=NCCCN1C
inactive: outcome [1] | outcome [2] | Potency [4] | Potency [9] | activity change, positive = activation [10] -1.39% [at 42.5 µM] | Potency [7] | outcome [6] | outcome [8]

NCCS
inactive: outcome [1] | outcome [2] | Potency [4] | Potency [9] | activity change, positive = activation [10] -2.88% [at 42.5 µM] | Potency [7] | outcome [6] | outcome [8]

CNS(=O)(=O)CCc1ccc2[nH]cc(C3CCN(C)CC3)c2c1
inactive: outcome [1] | outcome [2] | outcome [3] | Potency [4] | Potency [7] | outcome [6] | outcome [8]

C=CC(OCC)OCC
inactive: outcome [1] | outcome [2] | outcome [3] | Potency [4] | Potency [7] | outcome [6] | outcome [8]

O=C(NCC(O)CO)c1c(I)c(C(=O)NCC(O)CO)c(I)c(N(CCO)C(=O)CO)c1I (stereo not drawn)
inactive: outcome [1] | outcome [2] | Potency [4] | Potency [9] | activity change, positive = activation [10] 5.02% [at 42.5 µM] | outcome [5] | Potency [7] | outcome [6]

CCOCCOCCOCC
inactive: outcome [1] | outcome [2] | outcome [3] | outcome [5] | Potency [7] | outcome [6] | outcome [8]

Oc1cn2c(n1)Nc1ccc(Cl)c(Cl)c1C2
inactive: activity change, negative = cytotoxicity [1] -1.47% [at 15.8 µM] | activation (H2AX phosphorylation) [2] -0.0397% [at 31.6 µM] | activation [3] -0.566% [at 15.8 µM] | activity change, negative = cytotoxicity [4] 0.633% [at 31.6 µM] | activity change, negative = cytotoxic [7] 9.1% [at 15.8 µM] | cytotoxicity [6] 0.503% [at 15.8 µM] | activity change, negative = cytotoxic [8] -4.5% [at 15.8 µM]

CCCCCOC(=O)CCC
inactive: outcome [1] | outcome [2] | outcome [3] | Potency [9] | activity change, positive = activation [10] 10.4% | outcome [5] | Potency [7] | outcome [6] | outcome [8]

COCCOC(=O)C1=C(C)NC(C)=C(C(=O)OC(C)C)C1c1cccc([N+](=O)[O-])c1 (stereo not drawn)
inactive: outcome [1] | outcome [2] | outcome [3] | Potency [4] | outcome [6]
